We go through seven molecules from PubChem BioAssay.

Structures are written as SMILES. Values without a mark were called inactive. For some of these results: Entries with a potency or affinity are not part of this list. The list shows a part of the results. Active and inactive are the calls of the source.

The test system of assay [1] is TRPC4 beta (transient receptor potential cation channel C4), mouse. The assay is described as follows: activators of mouse TRPC4 channel, confirmation, cell-based, Fluo4 calcium, HEK293 TRPC4beta/mu-opioid, duplicates, 10 µM (AID 2426;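 active means fluorescence ratio normalized to control raised more than 50% in primary screen plus both repeat runs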). The following applies: Fluo4 calcium fluorescence, at 10 µM; active compounds read high.
Assay [2] relates to transient receptor potential cation channel C4 beta (TRPC4), mouse. The assay is described as follows: activators of mouse TRPC4 channel, confirmation, cell-based, second round, Fluo4, HEK293 TRPC4beta/mu-opioid, 1 µM (AID 2461). The following applies: Fluo4 calcium fluorescence, at 1 µM; active compounds read high.
For assay [3], the system named is TRPC4 (transient receptor potential cation channel C4 beta), mouse. The assay is described as follows: positive allosteric modulators of mouse TRPC4, confirmation, cell-based, second round, Fluo-4, HEK293 TRPC4beta/mu-opioid, 1 µM (AID 2554;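 active means primary screen hit whose fluorescence ratio, in both repeats, exceeds the weak agonist control mean by 3 SD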). The following applies: DAMGO EC20, Fluo-4 calcium flux, at 1 µM; active compounds read high. A general note: Calcium flux is commonly read through the fluorescence of an indicator in the cells.

Assay [4] relates to TRPC4 beta (transient receptor potential cation channel C4), mouse. The assay is described as follows: positive allosteric modulators of mouse TRPC4, confirmation, cell-based, Fluo-4, HEK293 TRPC4beta/mu-opioid (AID 2555;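 active means primary screen hit whose calcium fluorescence ratio, in both repeats, exceeds the weak agonist control mean by 3 SD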). The following applies: DAMGO EC20, Fluo-4 calcium flux, at 10 µM; active compounds read high.
Assay [5] has as its target Short transient receptor potential channel 4 (Mus musculus) (UniProt Q9QUQ5). The experiment in a line: inhibitors of mouse TRPC4 channel, confirmation, cell-based, Fluo4, HEK293 TRPC4beta/mu-opioid (AID 2636;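 active means calcium signal cut by more than 3 SD below the full-agonist control yet still positive, in both repeats and the earlier primary screen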). The following applies: DAMGO, Fluo4 calcium flux, at 10 µM; active compounds read high.
The target is the same in assay [6]. The assay is described as follows: inhibitors of mouse TRPC4 channel, confirmation, cell-based, second round, Fluo4, HEK293 TRPC4beta/mu-opioid, 1 µM (AID 2637;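 active means calcium signal ratio cut to more than 3 SD under the fully stimulated control mean yet still positive, in both repeats and the primary screen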). The following applies: Fluo4 calcium flux, DAMGO, at 1 µM; active compounds read high.
Assay [7] shares this target. The experiment in a line: mouse TRPC4 channel activators, dose response, cell-based, HEK293 TRPC4/mu-opioid, Fluo-4 calcium (AID 434937;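 active means primary screen activator hit with a dose response curve and TRPC4 channel activation at any tested dose; inactive means no activation, no dose response, or not a primary hit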).
Assay [8] has the same target. The experiment in a line: TRPC4 positive allosteric modulators, dose response, cell-based, HEK293 TRPC4/mu-opioid, Fluo-4 calcium, EC20 DAMGO (AID 434941;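 active means earlier screen potentiator hit that boosts the TRPC4 ion channel at some dose, with a dose response; inactive means no potentiation, no dose response, or not a prior hit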;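 further: calcium entry triggered by an EC20 dose of DAMGO at the co-expressed mu-opioid receptor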).
For assay [9] the target is unchanged. The assay is described as follows: mouse TRPC4 channel inhibitors, dose response, cell-based, HEK293 TRPC4/mu-opioid, Fluo-4 calcium (AID 434942;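 active means primary screen inhibitor hit that blocks the TRPC4 channel at some tested dose, yielding a dose curve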).
Assay [10] deals with Short transient receptor potential channel 6 (Mus musculus) (UniProt Q61143). The experiment in a line: inhibition of mouse TRPC6 channel, confirmation, selectivity assay for TRPC4 inhibitor project, cell-based, HEK293, membrane potential dye, duplicate (AID 434948;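 active means active in primary screen and both duplicates, each dropping signal beyond three positive-control SD with fluorescence still positive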). The following applies: HEK293 TRPC6, membrane potential dye fluorescence, at 10 µM, stimulated with maximal-effect acetylcholine; active compounds read high.

For assay [11] the target is unchanged. The experiment in a line: activation of mouse TRPC6 channel, confirmation, selectivity assay for TRPC4 activator project, cell-based, HEK293, membrane potential dye, duplicate (AID 434950;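 active means membrane potential signal rise above negative control mean plus 3 SD in both duplicates, also active in the earlier TRPC4 screen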). The following applies: HEK293 TRPC6, membrane potential fluorescence, at 10 µM; active compounds read high.
Assay [12] has the same target. The experiment in a line: TRPC6 potentiation by TRPC4 potentiator hits, confirmation, selectivity assay for TRPC4 potentiator project, HEK293 cells, membrane potential dye, duplicate (AID 434952;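 active means compound raising the membrane signal above positive-control mean plus 3 SD in both repeats, and a primary screen hit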). The following applies: HEK293 TRPC6, membrane potential dye fluorescence, at 10 µM, maximal acetylcholine added after compound; active compounds read high.
Assay [13] concerns the target Short transient receptor potential channel 4 (Mus musculus) (UniProt Q9QUQ5). The assay is described as follows: calcium flux activators in TRPC4/5HT1a cells, counter-screen for TRPC4 activator project, cell-based, second counter screen, HEK293 TRPC4/5HT1a, Fluo-4 (AID 434977;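 active means calcium signal rise above buffer-control mean plus 5 SD in both duplicates, and also a hit in the primary screen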). The following applies: Fluo-4 calcium flux, at 10 µM; active compounds read high.
The nature of assay [14]: calcium flux inhibitors in TRPC4/5HT1a cells, confirmation, counter-screen for TRPC4 inhibitor project, cell-based, second counter screen, HEK293 TRPC4/5HT1a, Fluo-4 (AID 434978;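 active means primary screen active whose calcium signal fell more than 3 SD beyond the full-serotonin control mean in both duplicate plates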;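 further: serotonin given first at submaximal then at maximal dose after compound preincubation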). The following applies: Fluo-4 calcium flux, at 10 µM, serotonin added to trigger calcium flux; active compounds read high.
Assay [15] has as its system TRPC4 (mouse), co-expressed with 5HT1a in HEK293. The experiment in a line: calcium flux potentiators in TRPC4/5HT1a cells, confirmation, counter-screen for TRPC4 potentiator project, cell-based, second counter screen, HEK293 TRPC4/5HT1a, Fluo-4 (AID 434979;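 active means signal rise over 3 SD above mean of control wells given weak agonist, in both repeats and first screen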). The following applies: Fluo-4 calcium flux, at 10 µM, serotonin added at its EC20 dose; active compounds read high.
Assay [16] is described as follows: calcium flux activation in mu-opioid HEK293 cells, confirmation, counter-screen for TRPC4 activator project, cell-based, HEK293 mu-opioid receptor line (AID 449723;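 active means hit in primary screen, with calcium signal over 5 SD above buffer well mean in both duplicates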;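 further: counter screen cells carry the mu-opioid receptor alone and lack TRPC4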). The following applies: Fluo-4 calcium fluorescence, at 10 µM; active compounds read high.
Assay [17] is described as follows: calcium flux enhancement in mu-opioid HEK293 cells, confirmation, counter-screen for TRPC4 allosteric potentiator project, cell-based, HEK293 mu-opioid receptor line (AID 449724;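 active means calcium signal rise more than 3 SD above the low-dose agonist control mean, in both duplicate plates and the primary screen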;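 further: HEK293 cells carrying mu-opioid receptor only with no TRPC4 channel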). The following applies: Fluo-4 calcium flux, at 10 µM, compound added before EC20 DAMGO stimulus; active compounds read high.
Assay [18] is described as follows: nonspecific thallium flux increase in parental CHO-K1, confirmation, counter-screen for KCNQ2 potentiator project, cell-based, FluxOR thallium flux, duplicate (AID 2282;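 active means signal rise of at least 3 SD above the untreated control mean, in both duplicate wells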;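 further: counter screen of KCNQ2 potentiator hits so any rise reflects channel-independent effects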). The following applies: parental CHO-K1 cells, FluxOR thallium flux fluorescence; at 10 µM; active compounds read high; zero = vehicle mean+3SD, 100% = vehicle-minus-blank window.
For assay [19], the target named is Potassium voltage-gated channel subfamily KQT member 1 (Homo sapiens) (UniProt P51787). The assay is described as follows: human KCNQ1 channel potentiation off-target, confirmation, selectivity assay for KCNQ2 potentiator project, cell-based, CHO, FluxOR thallium flux (AID 2283;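 active means fluorescence ratio rise of at least 3 SD of vehicle wells above their mean, in both replicate wells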;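 further: 0% = vehicle mean plus 3 SD and 100% = vehicle minus unstimulated blank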). The following applies: CHO KCNQ1 stable, FluxOR thallium flux fluorescence; at 10 µM; active compounds read high; beyond 3SD, as % of vehicle-control signal.

The target of assay [20] is Potassium voltage-gated channel subfamily KQT member 2 (Rattus norvegicus) (UniProt O88943). The experiment in a line: rat KCNQ2 channel potentiators, confirmation, cell-based, CHO, FluxOR thallium flux, duplicate (AID 2287;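 active means fluorescence ratio rising 3 SD or more over the vehicle control mean in both replicates, plus primary screen hit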;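 further: peak minus minimum thallium fluorescence divided by baseline after K/Tl stimulus; 0% = vehicle mean plus 3 SD and 100% = vehicle minus unstimulated blank difference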). The following applies: CHO-KCNQ2 cells, FluxOR thallium flux fluorescence; at 10 µM; active compounds read high.
Assay [21] has the same target. The experiment in a line: potentiators of retigabine-insensitive KCNQ2 W236L, mechanism study for KCNQ2 potentiator project, cell-based, rat KCNQ2 W236L, CHO, automated patch clamp (AID 2558;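 active means current increase at least 3 SD of the untreated controls above them in both duplicate recordings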). The following applies: at 25 µM; outcome: automated patch clamp current. (Patch clamp records ionic current or voltage across a cell membrane.)
In assay [22] the target is Inward rectifier potassium channel 2 (Mus musculus) (UniProt P35561). The assay is described as follows: PubChem AID 2345.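 Further: 0% = vehicle mean plus 3 SD and 100% = vehicle minus no-stimulus blank window.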 The following applies: HEK293 Kir2.1, FluxOR thallium flux fluorescence; at 10 µM; active compounds read high.
Chain of Inward rectifier potassium channel 2 (Mus musculus) (P35561 whole entry, looked up): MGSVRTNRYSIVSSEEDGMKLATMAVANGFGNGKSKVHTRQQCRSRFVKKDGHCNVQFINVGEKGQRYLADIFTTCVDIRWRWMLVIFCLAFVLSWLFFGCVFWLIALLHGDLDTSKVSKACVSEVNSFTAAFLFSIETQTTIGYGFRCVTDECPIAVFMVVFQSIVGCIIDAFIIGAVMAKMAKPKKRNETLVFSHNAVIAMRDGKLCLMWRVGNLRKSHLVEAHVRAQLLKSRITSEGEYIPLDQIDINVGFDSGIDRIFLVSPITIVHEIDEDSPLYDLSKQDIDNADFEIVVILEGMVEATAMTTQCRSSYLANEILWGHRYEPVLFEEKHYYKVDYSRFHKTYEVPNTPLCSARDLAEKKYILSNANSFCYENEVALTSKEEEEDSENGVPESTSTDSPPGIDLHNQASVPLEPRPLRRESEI

Chain of Short transient receptor potential channel 4 (Mus musculus) (Q9QUQ5 whole entry, looked up): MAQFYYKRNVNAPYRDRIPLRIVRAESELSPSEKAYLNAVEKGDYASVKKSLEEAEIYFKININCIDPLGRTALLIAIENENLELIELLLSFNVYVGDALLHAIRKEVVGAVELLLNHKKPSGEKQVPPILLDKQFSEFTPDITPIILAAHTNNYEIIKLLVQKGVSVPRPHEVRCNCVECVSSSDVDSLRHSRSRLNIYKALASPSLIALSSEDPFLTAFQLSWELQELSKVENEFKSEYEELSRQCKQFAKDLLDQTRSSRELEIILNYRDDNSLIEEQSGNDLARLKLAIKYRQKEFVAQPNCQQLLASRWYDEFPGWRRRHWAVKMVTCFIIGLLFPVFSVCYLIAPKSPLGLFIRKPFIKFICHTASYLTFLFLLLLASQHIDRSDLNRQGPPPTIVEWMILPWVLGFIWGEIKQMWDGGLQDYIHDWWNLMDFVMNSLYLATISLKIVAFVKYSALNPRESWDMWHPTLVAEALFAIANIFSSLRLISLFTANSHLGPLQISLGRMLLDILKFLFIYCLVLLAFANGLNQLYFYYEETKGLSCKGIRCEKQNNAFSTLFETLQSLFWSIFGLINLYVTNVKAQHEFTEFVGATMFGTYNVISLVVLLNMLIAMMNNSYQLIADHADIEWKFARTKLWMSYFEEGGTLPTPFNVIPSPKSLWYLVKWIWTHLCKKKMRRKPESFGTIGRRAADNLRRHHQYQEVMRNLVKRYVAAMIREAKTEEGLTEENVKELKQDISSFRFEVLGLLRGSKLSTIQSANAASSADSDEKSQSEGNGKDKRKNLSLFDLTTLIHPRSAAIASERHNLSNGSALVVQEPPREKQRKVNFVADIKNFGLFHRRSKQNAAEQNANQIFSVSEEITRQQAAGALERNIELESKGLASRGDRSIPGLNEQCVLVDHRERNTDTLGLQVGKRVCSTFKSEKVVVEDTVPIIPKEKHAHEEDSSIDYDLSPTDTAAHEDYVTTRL
Chain of Short transient receptor potential channel 6 (Mus musculus) (Q61143 whole entry, looked up): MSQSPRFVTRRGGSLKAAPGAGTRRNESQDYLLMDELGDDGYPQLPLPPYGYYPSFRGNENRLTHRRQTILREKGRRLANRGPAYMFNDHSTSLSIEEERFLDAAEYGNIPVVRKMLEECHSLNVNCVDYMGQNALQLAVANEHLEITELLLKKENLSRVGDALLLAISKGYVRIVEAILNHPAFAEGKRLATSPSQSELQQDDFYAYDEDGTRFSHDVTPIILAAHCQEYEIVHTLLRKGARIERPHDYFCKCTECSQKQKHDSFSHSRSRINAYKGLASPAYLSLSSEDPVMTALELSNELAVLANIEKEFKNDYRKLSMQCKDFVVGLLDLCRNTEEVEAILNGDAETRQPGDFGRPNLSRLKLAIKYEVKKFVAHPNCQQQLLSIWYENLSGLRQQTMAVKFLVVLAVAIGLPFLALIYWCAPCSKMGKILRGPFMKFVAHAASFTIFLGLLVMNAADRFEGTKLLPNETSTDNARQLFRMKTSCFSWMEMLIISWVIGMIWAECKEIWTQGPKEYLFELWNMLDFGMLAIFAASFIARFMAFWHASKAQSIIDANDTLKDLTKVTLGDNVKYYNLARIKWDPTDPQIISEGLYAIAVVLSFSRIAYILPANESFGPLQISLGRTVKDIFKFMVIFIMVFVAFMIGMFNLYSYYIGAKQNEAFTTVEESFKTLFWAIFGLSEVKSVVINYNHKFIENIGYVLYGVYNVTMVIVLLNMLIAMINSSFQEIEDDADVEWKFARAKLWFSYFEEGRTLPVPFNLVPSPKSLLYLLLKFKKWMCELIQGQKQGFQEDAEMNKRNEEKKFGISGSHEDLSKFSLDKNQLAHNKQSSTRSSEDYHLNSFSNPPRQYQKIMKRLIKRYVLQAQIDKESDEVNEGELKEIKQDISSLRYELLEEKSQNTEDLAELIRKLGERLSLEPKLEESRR
Chain of Potassium voltage-gated channel subfamily KQT member 1 (Homo sapiens) (P51787 whole entry, looked up): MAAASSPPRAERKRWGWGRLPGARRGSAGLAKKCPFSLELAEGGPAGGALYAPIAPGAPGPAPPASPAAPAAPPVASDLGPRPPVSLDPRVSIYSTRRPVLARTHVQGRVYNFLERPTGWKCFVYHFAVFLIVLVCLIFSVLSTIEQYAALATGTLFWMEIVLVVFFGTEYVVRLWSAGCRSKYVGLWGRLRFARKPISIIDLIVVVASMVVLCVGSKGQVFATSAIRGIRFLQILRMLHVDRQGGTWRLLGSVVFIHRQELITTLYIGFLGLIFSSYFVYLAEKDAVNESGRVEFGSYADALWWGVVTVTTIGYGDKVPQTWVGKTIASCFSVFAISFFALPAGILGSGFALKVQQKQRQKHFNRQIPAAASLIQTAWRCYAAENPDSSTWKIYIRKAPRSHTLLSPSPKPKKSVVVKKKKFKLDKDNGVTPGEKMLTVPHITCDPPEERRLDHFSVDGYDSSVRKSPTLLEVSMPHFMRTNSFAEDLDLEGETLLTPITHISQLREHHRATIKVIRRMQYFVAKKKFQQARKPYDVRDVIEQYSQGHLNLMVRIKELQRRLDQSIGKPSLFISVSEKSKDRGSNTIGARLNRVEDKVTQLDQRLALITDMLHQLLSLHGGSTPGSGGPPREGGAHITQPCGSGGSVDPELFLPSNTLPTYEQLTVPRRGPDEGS

For `Cc1ccc(NC(=O)c2cccs2)cc1`, the outcome in [1], in assay [2], in assay [3], in assay [4], in assay [5] and in assay [6] was inactive. The result in [7], in [8], in assay [9], in assay [10], in assay [11] and in [12] was inactive. Besides, the result in assay [13], in assay [14], in [15], in [16] and in [17] was inactive.

For `COc1ccc(NC(=O)CCCC2CCCCC2)c(OC)c1`, the activity increase over 3SD of controls in assay [18] was -19.3%. Moreover, in [19], the activation over 3SD threshold was -6.1%. Moreover, in assay [20], the potentiation, less the hit threshold is 80% (active). Also, the result in assay [21] was inactive.

With `COc1ccc(/C=C(\C#N)C(=O)N2CCOCC2)cc1Br`, the outcome in assay [1], in [2], in assay [3], in assay [5], in [6] and in [7] was inactive. Moreover, the outcome in assay [8], in [9], in assay [10], in assay [11], in assay [12] and in assay [13] was inactive. In addition, the result in assay [14], in assay [16] and in [17] was inactive. Moreover, the figures for the potentiation in assay [4] and in assay [15] were 17% (active) and 20.4% (active), respectively.

With `CC(C)(C)C1CCC(C(=O)NCC(c2cccs2)N2CCOCC2)CC1` (centres undefined), in assay [18], the activity increase over 3SD of controls is -27.5%. For the same molecule, the activation over 3SD threshold in [19] was -18.7%. Moreover, the potentiation, less the hit threshold in assay [20] was 13.3% (active). For the same molecule, the activity over 3SD threshold in [22] is -57.7%. Besides, the result in assay [21] was inactive.

On to `Clc1ccc2nc(CN3CCCc4ccccc43)cn2c1`, for which the outcome in assay [1], in assay [2], in assay [3], in assay [5], in [6] and in assay [7] was inactive. In addition, the outcome in assay [8], in assay [9], in assay [10], in [11], in [12] and in assay [13] was inactive. The result in [14], in assay [16] and in assay [17] was inactive. Also, the potentiation in [4] is 12% (active); in [15] it was 28% (active).

Consider `O=C(COc1coc(CN2CCN(c3ccccc3F)CC2)cc1=O)Nc1ccccc1`, for which the outcome in assay [1], in [2], in assay [3], in [4], in assay [5] and in assay [6] was inactive. For the same molecule, the outcome in assay [7], in [8], in [9], in assay [10], in assay [11] and in assay [12] was inactive. The outcome in assay [13], in assay [14], in assay [15], in assay [16] and in [17] was inactive.

Consider `CSc1ccc(/C=N\NC(=O)CC(=O)NC(C)C)cc1`, for which the outcome in [1], in assay [2], in assay [3], in assay [4], in assay [5] and in assay [6] was inactive. The result in [7], in assay [8], in assay [9], in assay [10], in assay [11] and in assay [12] was inactive. Besides, the outcome in assay [13], in [14], in [15], in assay [16] and in assay [17] was inactive.
